# Screening data: PubChem BioAssay, National Center for Advancing Translational Sciences (NCATS)
# TSHR ag = TSH receptor (human) agonism; actives 0.48% (n = 73,000); P16473; Potency, µM (series often up to 57.1 µM), most hits filed as activators; HEK293-CNG-TSHR cells (CNG channel as cAMP sensor), membrane potential dye, cAMP; AID 926; active = well fitted activation curve with a large enough effect in the main read-out, with a control signal flat, not every such curve was filed as active; inconclusive = small, poorly fitted or top-dose-only effect, or a change in a side signal; inactive = no such curve, though single readings can be large or run the other way; reference of the percent scale not stated here;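 note: the control signal comes from parental cells without the receptor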
# Target sequence (P16473 whole entry, looked up): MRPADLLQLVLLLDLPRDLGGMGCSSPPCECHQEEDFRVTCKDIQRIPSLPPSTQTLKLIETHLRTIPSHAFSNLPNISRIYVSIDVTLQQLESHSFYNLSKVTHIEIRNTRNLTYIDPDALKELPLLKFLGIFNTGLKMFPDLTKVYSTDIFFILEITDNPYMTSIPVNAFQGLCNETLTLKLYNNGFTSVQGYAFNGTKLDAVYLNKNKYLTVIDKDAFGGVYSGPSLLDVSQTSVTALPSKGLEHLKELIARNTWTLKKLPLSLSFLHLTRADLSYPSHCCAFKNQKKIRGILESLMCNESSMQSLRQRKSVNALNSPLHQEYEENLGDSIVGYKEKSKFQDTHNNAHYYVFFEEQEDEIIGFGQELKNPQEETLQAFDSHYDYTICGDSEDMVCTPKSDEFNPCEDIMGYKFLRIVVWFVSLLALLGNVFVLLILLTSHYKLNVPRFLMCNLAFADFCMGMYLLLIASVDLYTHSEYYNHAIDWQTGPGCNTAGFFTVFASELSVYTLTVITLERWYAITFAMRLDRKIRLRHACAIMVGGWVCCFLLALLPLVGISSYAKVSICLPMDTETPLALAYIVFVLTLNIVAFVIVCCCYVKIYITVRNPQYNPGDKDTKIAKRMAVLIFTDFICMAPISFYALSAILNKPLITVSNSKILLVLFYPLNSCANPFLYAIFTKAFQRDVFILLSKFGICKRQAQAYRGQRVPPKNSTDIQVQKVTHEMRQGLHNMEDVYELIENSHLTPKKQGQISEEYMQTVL
#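 HEK 293 cells stably expressing TSHR and a cAMP-gated CNG channel; parental CNG-only cells as counterscreen. Cells preloaded 60 min with membrane potential dye plus 100 uM RO 20-1724, then compound 30 min; fluorescence read at 590 nm.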
# Epigenetic mod = derepresses silenced GFP locus in mouse C127i cells; mouse C127i GFP locus derepression, cytometry, 30 h; Potency, µM (highest dose often 46.1 µM); actives 0.09% (n = 68,000)
#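 Derepression screen: silenced CMV-GFP reporter in murine C127i cells, 30 h compound incubation at 37 C, washed cells imaged by laser-scanning cytometer to enumerate GFP-expressing objects of 20 to 120 um.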
# HEK293 cAMP ctrl = counter-screen for TSHR agonists: cAMP increase in parental HEK293; parental HEK293 CNG cAMP sensor, membrane potential fluorescence; Potency, µM (series often up to 57.1 µM), hits mostly activators; actives 2.5% (n = 73,000); AID 938; note: nearly all actives have a fitted effect of over 55% in size
#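 Parental HEK 293 cells stably expressing a cAMP-gated CNG channel were loaded with membrane potential dye containing 100 uM RO 20-1724 for 60 min. Compound added for 30 min; depolarization read as fluorescence intensity at 590 nm.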
# Ub-GFP proteasome = inhibits proteasome, raising ubiquitin-GFP reporter fluorescence. 67,000 tested, under 10 active. Potency, µM (doses to about 45.9 µM), actives largely listed as activators. AID 526. Ubiquitin-GFP reporter cells, proteasome inhibition, GFP fluorescence; response scale: untreated = 0%, 10 µM MG-132 = 100%; active = well fitted activation curve with a large enough effect, not every such curve was filed as active; inconclusive = small, poorly fitted or top-dose-only effect, or another doubt; inactive = no such curve, though single readings can be large or run the other way
#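 U2OS cells stably expressing ubiquitin(G76V)-GFP, seeded overnight in 0.5% FBS medium, were exposed to compounds (qHTS, 46 uM to 2.9 nM) for 4 hr at 37 °C. GFP-positive cells were counted by laser cytometry (488 ex/515 em), normalized between basal and 10 uM MG-132.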
# HBB splicing = alters splicing of the hemoglobin beta chain. HBB splicing reporter cell assay, activation; EGFP reporter with mutant IVS2-654 intron; response scale: normalised to 500 nM splice-correcting PNA. Potency, µM (series often up to 46.1 µM), actives largely listed as activators. actives 0.06% (n = 65,000)
#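 Compounds were applied for 2 days to HeLa EGFP-654 cells, 500/well in Optimem with 2% FCS. The reporter's EGFP is disrupted by mis-splicing of beta-globin intron IVS2-654. Readout: summed well GFP fluorescence from 488 nm laser scanning; reference was 500 nM antisense […] 654 PNA.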
# ERK AVP block = vasopressin-driven ERK pathway inhibition | HEK293-V1b, vasopressin-stimulated pERK AlphaScreen | AID 995 | Potency, µM (highest dose often 57.5 µM), actives largely listed as inhibitors | actives 0.99% (n = 72,000); note: nearly all actives have a fitted effect of over 55% in size
#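 qHTS, compounds titrated on V1b-expressing HEK293 cells. Preincubation 30 min at 37C, vasopressin 25 nM for 5 min, lysis 10 min, bead incubation 5 hr at room temperature.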
# Numbers stand for hits; – = inactive; ? = inconclusive; · = not tested or not shown; [ ] = dose if it differs, or a comment. Hits are enriched below; roughly 3.8% of the tested compounds scored in any of these assays. Unless noted, calls come from the whole dose curve; as a rule, active = well fitted curve in the direction sought with a large enough effect; inconclusive = small, poorly fitted or top-dose-only effect, or another doubt; inactive = no such curve, though single readings can be large; an effect the other way counts as inactive or inconclusive.
SMILES,TSHR ag,Epigenetic mod,HEK293 cAMP ctrl,Ub-GFP proteasome,HBB splicing,ERK AVP block
O=C(C1Cc2ccccc2CN1S(=O)(=O)c1ccc(F)cc1)N1CCCCCC1 (stereo not given),?,–,?,–,–,–
Cc1ccc(N(C(=O)Cn2nnc(-c3ccc(C)o3)n2)C(C(=O)NC2CCCC2)c2ccco2)cc1 (stereo not given),–,–,–,–,–,–
CCOC(=O)c1oc2ccc(S(=O)(=O)N3CCOCC3)cc2c1C,–,–,–,–,–,–
CNc1nc(-c2cccc(NS(C)(=O)=O)c2)nc2ccccc12,–,–[9.22 µM],–,–,–,–
O=C(COc1ccccc1)Nc1ccccc1N1CCN(c2ccc(F)cc2)CC1,?,–,7.9µM,–,·,–
O=C(CSc1nnc(-c2cccs2)n1Cc1ccco1)Nc1ccc2c(c1)OCO2,?,–,?,–,–,–
COC(=O)[C@@]1(Cc2ccc(F)cc2)[C@H]2c3cc(C(=O)N4CCCC4)n(Cc4ccc(C)o4)c3C[C@H]2CN1C(=O)c1ccccc1,?,·,31.6µM,·,–,–
Cc1cc(C)n(-c2nnc(C)n2/N=C/c2cc(Br)ccc2OCc2ccccc2)n1,?,–,3.2µM,–[9.17 µM],–[0.0738 µM],–
CCC1=C(OC(=O)N(CC)CC)N2C(=O)OC(=NCC3CC3)[C@]2(C)[C@H]2C1=CC[C@H]1C(=O)N(c3ccccc3)C(=O)[C@H]12,·,·,·,·,·,–
CCC(=O)N1CCN(c2ccccc2NC(=O)COc2cc(C)ccc2C(C)C)CC1,?,–,16µM,–,–,–
CC(C)(Oc1ccc(-c2cccc3ccccc23)cc1)C(=O)O,–[11.4 µM],–[9.22 µM],–[11.4 µM],–[9.17 µM],–[9.22 µM],–[11.5 µM]
CC(CCC(=O)O)(c1cc(Br)c(O)c(Br)c1)c1cc(Br)c(O)c(Br)c1,?,–[9.22 µM],1.3µM,–[9.17 µM],–[9.22 µM],–[11.5 µM]
Cc1cc(C)nc(-n2nc(C)cc2NC(=O)CN2CCCC(C)C2)n1 (stereo not given),?,–,?,–,–,–
Cc1cc(C)n(-c2ccn(Cc3ccc(Cl)cc3Cl)c(=O)n2)n1,?,–,16µM,–,–,–
C[C@@H](C(=O)NCCF)[C@H]1C[C@]1(C)[C@H](NC(=O)OCc1ccccc1)c1ccccc1,?,·,16µM,·,–,–
CN(C)C[C@@H](O)c1ccc(Cl)c2ccccc12,–[11.4 µM],–[9.22 µM],–[11.4 µM],–[9.17 µM],–[9.22 µM],–[11.5 µM]
Clc1cccc(Cl)c1C(Nc1nncs1)Nc1nncs1,–[11.4 µM],–[9.22 µM],–[11.4 µM],–[9.17 µM],–[9.22 µM],–[11.5 µM]
CCC1(C)Cc2ccccc2/C(=C/C(=O)N2CCCCC2)N1 (stereo not given),?,–,16µM,–,·,–
Cc1noc(C)c1C(=O)N1CCC[C@@]2(CCN(C(=O)Nc3ccccc3)C2)C1,–,–[9.22 µM],–,–,–,–
C[C@@H](Cc1ccccc1)Nc1ncnc2c1ncn2[C@@H]1O[C@@H](CO)[C@H](O)[C@@H]1O,?,–,25µM,–,–,–
COCCNS(=O)(=O)c1ccc(OCC(=O)OC)c(Cl)c1,20µM,–,–,–,–,–
O=C(Nc1ccccc1N1CCN(c2ccc(F)cc2)CC1)C1CCCCC1,?,–,3.2µM,–,·,–
COc1ccccc1CN1CC[C@@]2(CCCN(S(=O)(=O)c3ccccc3)C2)C1,–,–[9.22 µM],–,–,–,–
COc1ccc(-c2nc(C#N)c(N3CCN(c4ccccc4)CC3)o2)cc1,·,–,–,–,–,–
Nc1nc(Cl)nc2c1ncn2[C@@H]1O[C@@H](CO)[C@@H](O)[C@H]1O,?,–,7.9µM,–,–,13µM
SMILES,TSHR ag,Epigenetic mod,HEK293 cAMP ctrl,Ub-GFP proteasome,HBB splicing,ERK AVP block
CCCCCCSC1=C(C#N)C(c2ccc(O)cc2)CC(=O)N1 (stereo not given),–,–,–,–,·,16µM
Fc1ccc(C(c2nnnn2Cc2ccccc2)N2CCSCC2)cc1 (stereo not given),?,–,13µM,–,·,–
O=C(NCc1cccs1)c1cc(-c2ccccc2)on1,–,–,–,–,–,–
CCOCCCn1c(C)nc2c(c1=O)c1nc3ccccc3nc1n2CCC1=CCCCC1,?,–,20µM,–,–,–
C1COC1,?,·,?,·,–,–
CCOC(=O)c1oc2ccc(S(=O)(=O)N3CCC(C)CC3)cc2c1C,?,–,25µM,–,–,–
CCCn1c(SCC(=O)Nc2ccccc2-c2ccccc2)nnc1-c1ccoc1C,?,–,15.8µM,–,·,–
